Experiment [1] deals with sheep Cyclooxygenase-1 (Cox1), PTGS1 (gene 443551) (UniProt P05979). As to the kind of experiment: NVS_ENZ_oCOX1: NovaScreen (NVS) Enzymatic Assay for sheep Cyclooxygenase-1 (Cox1) (AID 2283239).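 Note: actives reduce cyclooxygenase activity so potencies are for inhibitors.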 In a few lines:
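Colorimetric enzyme readout using sheep seminal-vesicle cyclooxygenase-1, measured 0.66 h post-dosing. Single-concentration duplicates at 25 uM first, then concentration series for actives, with DMSO as baseline and plate controls.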

Experiment [2] relates to rat Monoamine Oxidase, MAO-A, Central (MAOAC), gene 29253. As to the kind of experiment: NVS_ENZ_rMAOAC: NovaScreen (NVS) Enzymatic Assay for rat Monoamine Oxidase, MAO-A, Central (MAOAC) (AID 2283243).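 Note: potency refers to inhibition seen as signal drop below DMSO baseline.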 In a few lines:
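Rat brain tissue extract served as the cell-free enzyme source; activity was measured by radiometric scintillation counting 1.5 hours after compound addition. Loss of signal relative to DMSO baseline indicated inhibition; primary screen at 25 uM in duplicate.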

Experiment [3] has as its target bovine Dopamine Receptor (DR), Non-selective Binding, DRD1 (gene 281125) (UniProt Q95136). As to the kind of experiment: NVS_GPCR_bDR_NonSelective: NovaScreen (NVS) G Protein-Coupled Receptor Assay for bovine Dopamine Receptor (DR), Non-selective Binding (AID 2283241). The essentials: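 Bovine striatal membranes; radioligand displacement read by filtration and scintillation counting 1 h after dosing, loss of signal vs DMSO. Screened in duplicate at 25 uM, then concentration-response for hits.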

The target in experiment [4] is rat Monoamine Oxidase, MAO-B, Peripheral (MAOBP), Maob (gene 25750) (UniProt P19643). As to the kind of experiment: NVS_ENZ_rMAOBP: NovaScreen (NVS) Enzymatic Assay for rat Monoamine Oxidase, MAO-B, Peripheral (MAOBP) (AID 2283242).
rat Monoamine Oxidase, MAO-B, Peripheral (MAOBP), Maob (gene 25750), sequence (P19643 whole entry, looked up): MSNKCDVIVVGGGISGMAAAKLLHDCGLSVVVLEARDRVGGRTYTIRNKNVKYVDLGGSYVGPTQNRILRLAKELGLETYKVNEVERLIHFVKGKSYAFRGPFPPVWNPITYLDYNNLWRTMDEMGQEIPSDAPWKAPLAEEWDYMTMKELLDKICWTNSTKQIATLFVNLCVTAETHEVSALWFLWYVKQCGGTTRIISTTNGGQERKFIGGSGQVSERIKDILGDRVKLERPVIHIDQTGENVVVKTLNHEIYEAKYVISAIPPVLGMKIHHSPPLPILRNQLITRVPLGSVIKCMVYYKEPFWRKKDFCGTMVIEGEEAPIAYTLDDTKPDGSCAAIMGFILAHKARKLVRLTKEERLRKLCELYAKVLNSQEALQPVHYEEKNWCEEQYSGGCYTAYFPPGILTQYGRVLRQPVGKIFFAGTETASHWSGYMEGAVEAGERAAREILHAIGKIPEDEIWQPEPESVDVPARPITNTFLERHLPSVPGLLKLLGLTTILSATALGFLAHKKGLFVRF
Experiment [5] concerns the target rat Monoamine Oxidase, MAO-B, Central (MAOBC), Maob (gene 25750) (UniProt P19643). As to the kind of experiment: NVS_ENZ_rMAOBC: NovaScreen (NVS) Enzymatic Assay for rat Monoamine Oxidase, MAO-B, Central (MAOBC) (AID 2283238). The essentials: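 Compounds were first tested in duplicate at 25 uM against MAO-B from rat brain tissue; those passing the inhibition threshold were retested in concentration series up to 50 uM. Radiodetection by scintillation counting at 1.17 h, analysed against DMSO baseline.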

For experiment [6], the target named is rat Acetylcholinesterase (AChE), Ache (gene 83817) (UniProt P37136). In words: NVS_ENZ_rAChE: NovaScreen (NVS) Enzymatic Assay for rat Acetylcholinesterase (AChE) (AID 2283233). The essentials: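 Rat brain membrane acetylcholinesterase activity measured colorimetrically 0.33 h after compound addition, loss of signal relative to DMSO. Primary screen in duplicate at 25 uM; actives re-run as concentration-response with 50 uM top concentration.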
rat Acetylcholinesterase (AChE), Ache (gene 83817), sequence (P37136 whole entry, looked up): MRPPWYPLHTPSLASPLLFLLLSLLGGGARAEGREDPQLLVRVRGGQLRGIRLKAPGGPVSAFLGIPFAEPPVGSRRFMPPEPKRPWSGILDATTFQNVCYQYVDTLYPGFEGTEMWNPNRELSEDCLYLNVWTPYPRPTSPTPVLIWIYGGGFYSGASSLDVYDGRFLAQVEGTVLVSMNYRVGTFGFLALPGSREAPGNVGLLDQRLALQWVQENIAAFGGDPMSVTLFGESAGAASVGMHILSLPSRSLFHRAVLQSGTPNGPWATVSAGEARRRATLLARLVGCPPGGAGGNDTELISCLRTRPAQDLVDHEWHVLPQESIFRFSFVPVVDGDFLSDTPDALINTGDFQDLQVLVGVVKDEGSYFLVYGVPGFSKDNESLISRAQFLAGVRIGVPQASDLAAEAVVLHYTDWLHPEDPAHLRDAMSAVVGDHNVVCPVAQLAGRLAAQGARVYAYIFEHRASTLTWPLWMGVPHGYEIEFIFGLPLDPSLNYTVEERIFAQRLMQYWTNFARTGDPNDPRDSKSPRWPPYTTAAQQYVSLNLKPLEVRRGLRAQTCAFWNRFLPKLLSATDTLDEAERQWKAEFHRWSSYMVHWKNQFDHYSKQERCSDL

The target of experiment [7] is rat Adenylate Cyclase, Forskolin Stimulated, Adcy5 (gene 64532) (UniProt Q04400). In words: NVS_ENZ_rACFSKBinding: NovaScreen (NVS) Enzymatic Assay for rat Adenylate Cyclase, Forskolin Stimulated (AID 2283232). In a few lines:
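Rat forebrain membrane preparation, cell-free, read 1 h after dosing by filter-based scintillation counting. Primary screen in duplicate at 25 uM; actives (e.g. ≥30% inhibition) rerun in concentration-response up to 50 uM; fit versus DMSO.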

Experiment [8] has as its target rat Constitutive Nitric Oxide Synthase (CNOS), Nos1 (gene 24598) (UniProt P29476). In words: NVS_ENZ_rCNOS: NovaScreen (NVS) Enzymatic Assay for rat Constitutive Nitric Oxide Synthase (CNOS) (AID 2283236). In a few lines: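 Enzyme activity in rat brain membrane preparation, read 1 h after dosing by filter-based radiometric scintillation counting. Primary screen in duplicate at 25 uM; actives (e.g., ≥30% inhibition) then run in concentration-response up to 50 uM.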

In experiment [9] the target is rat Catechol-O-Methyl Transferase (COMT), Comt (gene 24267) (UniProt P22734). As to the kind of experiment: NVS_ENZ_rCOMT: NovaScreen (NVS) Enzymatic Assay for rat Catechol-O-Methyl Transferase (COMT) (AID 2283235). The essentials: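 Cell-free enzyme activity with protein extracted from rat dorsal striatum, measured by HPLC with absorbance detection. Compounds screened at 25 uM in duplicate; actives then run in concentration-response up to 50 uM, loss of signal versus DMSO.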
rat Catechol-O-Methyl Transferase (COMT), Comt (gene 24267), sequence (P22734 whole entry, looked up): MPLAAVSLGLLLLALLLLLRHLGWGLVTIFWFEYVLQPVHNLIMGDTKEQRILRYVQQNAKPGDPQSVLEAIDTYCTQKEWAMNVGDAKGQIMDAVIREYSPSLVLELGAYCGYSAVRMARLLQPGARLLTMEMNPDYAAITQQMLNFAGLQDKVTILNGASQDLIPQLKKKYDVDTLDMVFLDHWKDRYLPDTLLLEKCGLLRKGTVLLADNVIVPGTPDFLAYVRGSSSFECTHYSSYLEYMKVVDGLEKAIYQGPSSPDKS

Records with an inconclusive call do not appear. Active and inactive are the calls of the source. Rule for the calls: active = hit-call score of the fitted dose curve at least 0.9, where 1 is the maximum; inconclusive = response in the unintended direction; inactive = score below 0.9.

Experimental findings from PubChem BioAssay (EPA / NIEHS) are described below.

rat Monoamine Oxidase, MAO-B, Central (MAOBC), Maob (gene 25750), sequence (P19643 whole entry, looked up): as the sequence (P19643 whole entry, looked up) above
sheep Cyclooxygenase-1 (Cox1), PTGS1 (gene 443551), sequence (P05979 whole entry, looked up): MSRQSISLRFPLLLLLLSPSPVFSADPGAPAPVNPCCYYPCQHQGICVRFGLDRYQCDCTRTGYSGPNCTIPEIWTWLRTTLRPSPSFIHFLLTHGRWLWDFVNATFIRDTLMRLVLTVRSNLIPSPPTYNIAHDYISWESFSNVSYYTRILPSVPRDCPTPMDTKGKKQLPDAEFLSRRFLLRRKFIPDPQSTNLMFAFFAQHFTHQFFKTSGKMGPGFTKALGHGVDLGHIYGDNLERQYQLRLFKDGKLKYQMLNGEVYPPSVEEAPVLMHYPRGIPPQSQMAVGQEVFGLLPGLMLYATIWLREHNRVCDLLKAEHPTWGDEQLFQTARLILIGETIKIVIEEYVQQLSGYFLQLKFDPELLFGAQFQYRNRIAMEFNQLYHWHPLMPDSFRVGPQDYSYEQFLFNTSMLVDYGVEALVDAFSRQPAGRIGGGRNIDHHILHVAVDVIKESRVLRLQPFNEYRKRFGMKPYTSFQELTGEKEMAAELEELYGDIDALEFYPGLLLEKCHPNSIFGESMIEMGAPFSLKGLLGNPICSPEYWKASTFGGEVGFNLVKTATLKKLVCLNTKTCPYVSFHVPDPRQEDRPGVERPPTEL
bovine Dopamine Receptor (DR), Non-selective Binding, DRD1 (gene 281125), sequence (Q95136 whole entry, looked up): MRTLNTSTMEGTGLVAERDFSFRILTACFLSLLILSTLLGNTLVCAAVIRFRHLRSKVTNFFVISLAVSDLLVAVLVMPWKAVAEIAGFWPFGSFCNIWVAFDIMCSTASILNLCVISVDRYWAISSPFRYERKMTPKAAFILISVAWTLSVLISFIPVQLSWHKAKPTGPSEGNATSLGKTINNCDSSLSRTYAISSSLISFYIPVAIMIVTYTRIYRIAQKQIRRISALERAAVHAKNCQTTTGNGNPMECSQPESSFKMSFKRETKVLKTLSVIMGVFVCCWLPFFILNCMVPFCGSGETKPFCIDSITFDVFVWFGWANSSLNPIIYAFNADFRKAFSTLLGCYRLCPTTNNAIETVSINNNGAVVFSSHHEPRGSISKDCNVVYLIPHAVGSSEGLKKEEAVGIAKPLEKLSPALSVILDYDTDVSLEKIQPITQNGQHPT
rat Adenylate Cyclase, Forskolin Stimulated, Adcy5 (gene 64532), sequence (Q04400 whole entry, looked up): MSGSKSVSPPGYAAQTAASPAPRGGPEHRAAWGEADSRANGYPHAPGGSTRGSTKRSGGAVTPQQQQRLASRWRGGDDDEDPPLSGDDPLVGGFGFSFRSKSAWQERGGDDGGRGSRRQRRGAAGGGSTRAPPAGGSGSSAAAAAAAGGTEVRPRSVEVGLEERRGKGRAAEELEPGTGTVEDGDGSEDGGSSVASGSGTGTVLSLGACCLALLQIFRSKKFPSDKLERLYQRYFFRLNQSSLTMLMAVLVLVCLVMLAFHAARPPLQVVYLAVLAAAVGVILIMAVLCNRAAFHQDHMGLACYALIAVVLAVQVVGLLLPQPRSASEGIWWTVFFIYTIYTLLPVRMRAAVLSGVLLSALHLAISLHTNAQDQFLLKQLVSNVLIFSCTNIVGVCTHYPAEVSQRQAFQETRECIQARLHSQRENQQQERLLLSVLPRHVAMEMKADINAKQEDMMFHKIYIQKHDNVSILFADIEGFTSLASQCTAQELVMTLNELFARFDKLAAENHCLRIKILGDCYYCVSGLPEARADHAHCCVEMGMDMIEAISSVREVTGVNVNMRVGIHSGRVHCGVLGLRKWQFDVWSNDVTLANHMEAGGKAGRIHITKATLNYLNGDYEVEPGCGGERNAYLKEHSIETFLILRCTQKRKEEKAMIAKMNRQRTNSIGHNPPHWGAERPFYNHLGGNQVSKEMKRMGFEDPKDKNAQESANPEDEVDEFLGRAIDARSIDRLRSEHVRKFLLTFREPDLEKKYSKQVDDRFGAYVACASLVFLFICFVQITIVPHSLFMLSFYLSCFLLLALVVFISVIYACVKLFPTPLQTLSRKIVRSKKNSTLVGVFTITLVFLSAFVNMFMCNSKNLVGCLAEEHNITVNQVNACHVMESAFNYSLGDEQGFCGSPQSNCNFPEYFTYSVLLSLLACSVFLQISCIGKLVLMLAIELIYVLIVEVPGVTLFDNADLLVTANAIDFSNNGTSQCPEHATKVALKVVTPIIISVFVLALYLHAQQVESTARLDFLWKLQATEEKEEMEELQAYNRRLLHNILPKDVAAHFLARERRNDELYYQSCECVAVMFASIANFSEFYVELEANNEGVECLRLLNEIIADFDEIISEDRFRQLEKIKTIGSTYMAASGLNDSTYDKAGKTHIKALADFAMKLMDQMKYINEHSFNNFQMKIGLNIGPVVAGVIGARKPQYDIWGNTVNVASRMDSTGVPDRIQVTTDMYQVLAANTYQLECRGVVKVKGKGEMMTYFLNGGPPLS

In the case of `c1ccc2c(c1)-c1cccc3cccc-2c13`, the compound was classed as inactive in experiment [1].
With `Nc1ccc(Oc2ccc(N)cc2)cc1`, in experiment [2], the AC50 was 11.3 µM (active).
`[Cl-].[Cl-].[Hg+2]`: the half-maximal activity concentration (AC50) is 2.97 µM (active) in [1], 11.6 µM (active) in [3] and 9.04 µM (active) in [4]. In addition, the result in experiment [2] was inactive.
With `Nc1ccc(N=Nc2ccccc2)cc1`, the AC50 in experiment [5] is 25 µM (active); in [1], 4.49 µM (active); in experiment [2] it was 10.6 µM (active). In experiment [4], the outcome was inactive.
In the case of `Nc1cc(Cl)cc(C(=O)O)c1Cl`, the outcome in experiment [4] was inactive.
As to `Cc1ccc(N)c(N)c1`, in experiment [1], the AC50 is 42 µM (active).
As to `CN(C)C(=O)Nc1ccc(Cl)cc1`, the call in experiment [6] was inactive. In addition, in [2], the half-maximal activity concentration (AC50) is 25 µM (active).
Turning to `Clc1ccccc1Cl`, the result in experiment [1] was inactive.
In the case of `Nc1ccc(Cl)cc1N`, in experiment [1], the AC50 is 4.69 µM (active). In addition, the compound was classed as inactive in experiment [2].
As to `CC(C)(O)c1cnn2c(-c3ccc(F)c(-c4c(F)cccc4C#N)c3)cnc2n1`, the result in experiment [7], in [5] and in experiment [4] was inactive.
Regarding `Clc1ccc(Cl)c(Cl)c1`, the call in [4] was inactive.
With `ClC1=C(Cl)[C@]2(Cl)[C@H]3[C@H]([C@@H]4C=C[C@H]3C4)[C@@]1(Cl)C2(Cl)Cl`, the compound was called inactive in experiment [4].
`CCCCCCCCn1sccc1=O`: the AC50 in [7] was 26 µM (active).
For `O=C(N[C@H](c1ccccc1)[C@@H]1CN2CCC1CC2)c1c(Cl)ccc(C(F)(F)F)c1Cl`, the AC50 in experiment [3] was 29.1 µM (active); in experiment [2], 37.5 µM (active).
For `CCOC(=O)[C@]1(c2ccccc2)Oc2ccccc2[C@@H]1N`, the AC50 in [6] was 17.2 µM (active); in experiment [5], 10.2 µM (active); in [3] it was 1.04 µM (active); in [4] it was 2.44 µM (active). Besides, the outcome in [8] was inactive.
Turning to `C1=Cc2cccc3cccc1c23`, the AC50 in [1] is 15.7 µM (active).
For the compound `CN(C)[C@@H]1C(=O)C(C(N)=O)=C(O)[C@@]2(O)C(=O)C3=C(O)c4c(O)cccc4[C@@](C)(O)[C@H]3C[C@@H]12`, in experiment [9], the AC50 is 2.73 µM (active). Also, the call in experiment [5] and in experiment [1] was inactive.

The term AC50 denotes the concentration at which the activity in the assay is half-maximal.
